Compounds with a hit are over-represented: about 1.7% of the library has one in this group of screens.
ZTA DNA inh: blocks Epstein-Barr virus ZTA, an EBNA-1 counter-screen | P03206 | ZTA-DNA binding, fluorescence polarization | inhibition, % at 11 µM | 320,000 compounds, 0.15% hits | AID 2234; in the data active = inhibition above about 33%
LYPLA2 counter: blocks human lysophospholipase 2, a PME1 counter-screen; inhibition, % at 5.9 µM; recombinant LYPLA2, FP-Rh probe fluorescence polarization; O95372; AID 2177; 320,000 compounds, 0.38% hits;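 active = inhibition above the screen-wide mean plus 3 SD, limit set per campaign, cut at about 26% in these data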;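 also: 0% = LYPLA2 with DMSO and 100% = wells lacking LYPLA2 enzyme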
PAD4 inh: blocks human protein arginine deiminase 4 | 330,000 compounds, 0.41% hits | AID 485272 | inhibition, % at 6.36 µM | recombinant PAD4, RCA probe fluorescence polarization;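 active = percent inhibition above a cutoff equal to the mean of all tested compounds plus 3 SD, cut at about 15% in these data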;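 also: 0% = PAD4 with RCA probe and DMSO and 100% = probe without PAD4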
EBNA-1 inhibitor: blocks EBNA-1 binding to DNA. inhibition, % at 14.8 µM. AID 1950. 300,000 compounds, 0.34% hits. EBNA-1 DNA binding, fluorescence polarization; in the data active = inhibition above about 28%
LYPLA1 inh: LYPLA1 (human) inhibition in PME1 counter-screen. recombinant LYPLA1, FP-Rh probe fluorescence polarization. inhibition, % at 5.9 µM. 320,000 compounds, 0.16% hits. AID 2174;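 active = inhibition above the mean of all tested compounds plus 3 SD, set per campaign, cut at about 14% in these data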;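 also: inhibitors block serine hydrolase probe labeling of LYPLA1 so polarization falls; 0% = enzyme with DMSO and 100% = wells lacking LYPLA1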
Target sequence (O75608 whole entry, looked up): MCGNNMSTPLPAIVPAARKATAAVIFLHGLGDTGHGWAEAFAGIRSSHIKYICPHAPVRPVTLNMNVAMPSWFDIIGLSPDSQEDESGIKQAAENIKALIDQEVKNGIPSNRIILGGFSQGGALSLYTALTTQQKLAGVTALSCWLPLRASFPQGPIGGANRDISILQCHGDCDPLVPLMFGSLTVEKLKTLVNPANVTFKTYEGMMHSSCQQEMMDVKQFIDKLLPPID
GSTO1 counter: blocks human GSTO1 in RBBP9 counter-screen; P78417; recombinant GSTO1, activity-based probe fluorescence polarization; inhibition, % at 5.96 µM; 300,000 compounds, 1.1% hits;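 active = inhibition above the campaign mean inhibition plus 3 SD, cut at about 35% in these data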;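 also: 0% = GSTO1-1 with DMSO and 100% = wells lacking GSTO1-1 enzyme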
Target sequence (P78417 whole entry, looked up): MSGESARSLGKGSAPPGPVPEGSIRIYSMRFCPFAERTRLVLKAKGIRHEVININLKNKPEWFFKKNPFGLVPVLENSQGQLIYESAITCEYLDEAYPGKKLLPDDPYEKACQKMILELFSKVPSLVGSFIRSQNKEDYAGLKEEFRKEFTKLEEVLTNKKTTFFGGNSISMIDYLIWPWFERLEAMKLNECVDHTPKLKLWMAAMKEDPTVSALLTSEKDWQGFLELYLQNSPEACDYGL
LYPLA2 confirm: LYPLA2 (human) inhibition, confirmation counter-screen; shares compounds with LYPLA2 counter; recombinant LYPLA2, FP-Rh probe fluorescence polarization; inhibition, % at 5.9 µM; 1,100 compounds, 72% hits;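 active = mean inhibition across replicates above the hit cutoff set in the primary screen, cut at about 26% in these data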;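 also: blocked labeling of the enzyme by serine hydrolase FP-Rh probe lowers polarization; 0% = enzyme with DMSO and 100% = wells lacking LYPLA2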
LYPLA2 gel ABPP: inhibitors of human LYPLA2; shares compounds with LYPLA2 counter; rhLYPLA2 in mouse brain proteome, gel ABPP FP-Rh; inhibition, % at 20 µM; 150 compounds, 30% hits; AID 652029;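 active = inhibition of LYPLA2 enzyme probe labeling above about 50%, limit read from the data; inactive = inhibition below that limit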;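 also: loss of FP-Rh probe labeling of the LYPLA2 gel band measured as band density; 0% = DMSO only control band and 100% = blank gel background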
Active calls of the source: *; . = no result given.

SMILES	ZTA DNA inh	LYPLA2 counter	PAD4 inh	EBNA-1 inhibitor	LYPLA1 inh	GSTO1 counter	LYPLA2 confirm	others
O=C(Cc1cccs1)N1CCN(S(=O)(=O)c2ccc(Cl)c(C(F)(F)F)c2)CC1	1	5	-1	.	0	.	.
CCCC(=O)Nc1ccc(N2CCN(C(=O)c3cc4ccccc4o3)CC2)cc1	-14	45*	1	-2	10	-2	50*
c1ccc(OCCN2CCN(Cc3nc(-c4ccc5c(c4)OCO5)no3)CC2)cc1	0	26*	0	2	-2	0	26
O=[N+]([O-])c1ccccc1OCC(O)CN1CCN(CC(O)COc2ccccc2[N+](=O)[O-])CC1 (stereo not drawn)	-15	44*	-7	-8	0	3	49*
O=C(Nc1nc2ccccc2[nH]1)c1cc2ccccc2o1	1	-5	-4	-4	1	-9	.
O=C(Nc1ccc2nc(-c3cccs3)[nH]c2c1)c1cccs1	-12	-3	-5	-6	-12	-9	.
O=C(CN1CCN(C/C=C/c2ccccc2)CC1)NCc1ccc(Cl)cc1	20	42*	-3	1	6	4	34*
C#CCOCCOCCOCCNc1nc(N2CCN(C(=O)[C@H](Cc3cc4ccccc4[nH]3)n3cc([C@@H](N)C(C)CC)nn3)CC2)nc(N2CCN(C(=O)[C@H](CCCCN)n3cc([C@@H](N)CO)nn3)CC2)n1 (stereo partly drawn)	-13	-3	-4	-14	1	-2	.
Cc1ccc(NC(=O)C2CC(=O)N/C(=N/N=C/c3ccco3)S2)cc1 (stereo not drawn)	22	0	-2	4	1	6	.
CC(=O)NCCc1ccc(C(=O)Cn2cnc3ccccc3c2=O)cc1	-16	29*	-1	-16	2	5	39*
Cc1nc(N2N=C(c3ccc(Cl)cc3)CC2c2ccco2)sc1C(=O)N(C)C (stereo not drawn)	-3	-3	-3	2	-2	9	.
COc1cc2cc(C(=O)N(C)C3CCS(=O)(=O)C3)[nH]c2cc1OC (stereo not drawn)	-25	4	5	-3	0	2	.
Cc1cc(NC(=O)c2ccc3c(c2)C(=O)N(C2CCCCC2)C3=O)no1	5	1	-1	1	-1	-4	.
CC[C@H]1c2[nH]c3ccccc3c2C[C@@H]2C(=O)N(c3ccc(F)cc3)C(=O)N21	1	2	4	7	1	-2	.
Cc1noc(C)c1CSCC(=O)N1CCN(c2ccc([N+](=O)[O-])cc2)CC1	-10	28*	3	-21	6	-4	25
Cc1cnc(C(=O)N2CCCC(N3CCN(c4cccc(C(F)(F)F)c4)CC3)C2)cn1 (stereo not drawn)	-5	26*	1	-5	2	2	26
O=C1CC(c2nc3ccccc3[nH]2)CN1c1ccccc1 (stereo not drawn)	13	4	-4	4	0	-4	.
CC12CCC(=O)N1C(C(=O)NNC(=O)c1cccc(Cl)c1)CS2 (stereo not drawn)	5	35*	-1	8	0	1	6
CC(=O)Nc1cccc(-n2nnc(SCC(=O)N(C)c3ccccc3)n2)c1	17	34*	5	6	-1	8	40*
O=C1CC(C(=O)Nc2ccccc2)S/C(=N\NC(=O)c2ccccc2Cl)N1 (stereo not drawn)	12	-6	1	-3	-2	6	.
Cc1cccc(C)c1NC(=O)CSc1nc2ccccc2c(=O)[nH]1	-6	0	2	6	-2	-32	.
Cc1cc(C)c(C#N)c(SCc2[nH]nc3c2C(c2ccc(F)cc2)C(C#N)=C(N)O3)n1 (stereo not drawn)	7	40*	-3	-4	-2	22	36*
Cc1cccc(N2CC(C(=O)NCc3ccco3)CC2=O)c1C (stereo not drawn)	-15	3	3	.	-3	.	.
O=C(c1ccc(F)cc1)C1CCN(CCn2c(=S)[nH]c3ccccc3c2=O)CC1	3	27*	-4	-10	0	2	28*
CC(C)(C)OC(=O)NC(CCCCNC=O)C(=O)O (stereo not drawn)	-5	81*	-1	-4	9	-4	3
SMILES	ZTA DNA inh	LYPLA2 counter	PAD4 inh	EBNA-1 inhibitor	LYPLA1 inh	GSTO1 counter	LYPLA2 confirm	others
COc1ccc(Br)cc1CNC(=O)CCNC(=O)Cn1ccc2ccccc2c1=O	10	0	1	0	-5	2	.
CCOC(=O)CC1(NC(=O)C2CCC(=O)N(CCc3ccccc3)C2)CCCCC1 (stereo not drawn)	21	-2	-6	-8	-5	2	.
N#Cc1cnn2c3c(cnc12)C(=O)N1CCc2ccccc2C1C3 (stereo not drawn)	4	42*	0	6	10	8	44*
Cc1ccc(C(=O)N2CCN(c3ccc(NC(=O)c4cccnc4Cl)cc3)CC2)cc1	-6	49*	-6	-4	5	-3	57*	LYPLA2 gel ABPP=38
CC(C)(O)CC[C@@H](O)[C@](C)(O)C1CC[C@@]2(O)C3=CC(=O)[C@]4(O)C[C@@H](O)[C@@H](O)C[C@]4(C)C3CC[C@]12C (stereo partly drawn)	-6	-3	0	.	1	.	.
CCC(OCC(O)CN1CCN(CCN2C(=O)c3cccc4cccc(c34)C2=O)CC1)c1ccccc1 (stereo not drawn)	-6	45*	2	1	3	-1	46*
COc1ccccc1NS(=O)(=O)c1cccc(NS(=O)(=O)c2ccc(Cl)c(C(=O)O)c2)c1	.	.	-1	.	.	.	.
CC(C)(C)c1ccc(C(=O)N2CCC(C(=O)NCc3ccncc3)CC2)cc1	-6	34*	0	-7	-1	4	41*
CC(=O)N(c1ccccc1C)C1CCCC1	2	3	2	13	0	-3	.
COc1ccc([C@H]2CC(=O)C=C(c3cccc(C#N)c3)C2)cc1	-14	33*	0	.	12	.	26*
COc1ccc(C(=O)NC(=S)NCc2cccnc2)cc1[N+](=O)[O-]	-41	35*	5	1	12	-2	24
OC(COc1cccc2ccccc12)CN1CCN(c2cccc(Cl)c2)CC1 (stereo not drawn)	7	35*	4	9	13	-4	22
CCOC(=O)C1CCN(C(=O)c2ccc(Oc3cc(Cl)cc(Cl)c3)o2)CC1	7	27*	0	-10	4	1	49*
CC(=O)c1ccc(N2CCN(c3ccc(C(F)(F)F)cn3)CC2)cc1	30	46*	-1	15	1	4	42*
CCOc1ccc(S(=O)(=O)N2CCCC(C(=O)NC3CC3)C2)cc1Cl (stereo not drawn)	7	-1	0	-4	0	0	.

Compound activity as filed in PubChem.
